Assay results from PubChem BioAssay (NCI).
This is part of a sample that, as a whole, favours compounds with a hit. Of some 83,000 tested, about 20% had one in any assay.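 Note: values are percent growth. 100 is the growth of untreated cells, values between 100 and 0 indicate rising inhibition; between -100 and 0 indicates cell death.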 Active and inactive are the calls of the source. The calls were made as follows: active = growth percent below 10; inactive = the rest.

Tests used:
Test in all cases: NCI-60 one-dose screen, 48 h (100 = growth as untreated, 0 = no growth, -100 = all killed)
Conditions in all cases: 10 µM unless noted
[1] = system: HCT-15 colon
[2] = system: HT29 colon
[3] = system: SNB-75 CNS
[4] = system: SNB-19 CNS
[5] = system: U251 CNS
[6] = system: PC-3 prostate
[7] = system: SK-MEL-5 melanoma
[8] = system: UACC-62 melanoma
[9] = system: LOX IMVI melanoma
[10] = system: SK-MEL-28 melanoma
[11] = system: SK-MEL-2 melanoma
[12] = system: EKVX NSCLC
[13] = system: SN12C renal
[14] = system: UO-31 renal
[15] = system: TK-10 renal
[16] = system: ACHN renal
[17] = system: CAKI-1 renal
[18] = system: A498 renal
[19] = system: CCRF-CEM leukemia
[20] = system: MOLT-4 leukemia

Measured: growth

Cc1ccc(N=Nc2c(N)nn3c(-c4cc5ccccc5oc4=O)ccnc23)cc1
inactive: [1] 40.6% | [2] 30.2% | [3] 93.7% | [4] 32.2% | [5] 43% | [6] 54.6% | [7] 42.4% | [8] 82.3% | [9] 36% | [10] 44.7% | [11] 61.5% | [12] 49.2% | [13] 48.2% | [14] 53.8% | [15] 57.9% | [16] 34.9% | [17] 57.1% | [18] 150% | [19] 70.2% | [20] 39%

N#Cc1c(NC(=O)N2CCOCC2)n(-c2ccc(OC(F)(F)F)cc2)c2cc(F)ccc12
inactive: [1] 95.5% | [2] 90% | [3] 140% | [4] 117% | [5] 98.8% | [6] 83.9% | [7] 82.4% | [8] 73.2% | [9] 102% | [10] 89.5% | [11] 94% | [12] 90.1% | [13] 93.5% | [14] 104% | [15] 113% | [16] 93.2% | [17] 88.9% | [18] 177% | [19] 85.5% | [20] 68.7%

CN(C)CCOc1ccc(C(=O)C2[C@H](c3ccc(Cl)cc3)[C@@H](c3ccccc3)NC23C(=O)Nc2ccc(Cl)cc23)cc1 (stereo not given in full)
active: [1] -91.5% | [2] -93.7% | [3] -90.7% | [4] -96.2% | [5] -82.9% | [6] -89.9% | [7] -98.2% | [8] -78.3% | [9] -96.3% | [10] -93.4% | [11] -92.5% | [12] -93.9% | [13] -94.5% | [14] -99.7% | [15] -96.7% | [16] -100% | [17] -98.6% | [18] -95.9% | [19] -65.4% | [20] -77.4%

COc1ccc2[nH]c(=O)cc(-n3ncc(C(=O)/C=C/c4cc(OC)c(OC)c(OC)c4)c3C)c2c1
inactive: [3] 32.2% | [4] 19.8% | [12] 11% | [15] 40.9% | [17] 14.6%
active: [1] -27.1% | [2] -27.4% | [5] -67.4% | [6] 7.18% | [7] -93.9% | [8] -69.5% | [9] -85.6% | [10] -77.1% | [11] -28.3% | [13] 7.21% | [14] -36.2% | [16] -14.9% | [18] 0.493% | [19] -20.4% | [20] -7.45%

N#C/C(=C/c1ccc([N+](=O)[O-])cc1)c1nnc(NC(=O)c2ccc(-n3c(=O)[nH]c4ccccc4c3=O)cc2)s1
inactive: [1] 93.3% | [2] 110% | [3] 110% | [4] 87.1% | [5] 89.5% | [6] 90.9% | [7] 99% | [8] 99.2% | [9] 90.5% | [10] 100% | [11] 103% | [12] 93.9% | [13] 94% | [14] 75.6% | [15] 108% | [16] 96.3% | [17] 92% | [18] 132% | [19] 97.8% | [20] 98.5%

COc1ccc2c(c1)N=c1c-2cc2c(O)[nH]c(=S)n2c1=O
active: [3] 6.9%
inactive: [1] 27.3% | [2] 12.3% | [4] 59.8% | [5] 30.9% | [6] 37.7% | [7] 13.5% | [8] 34.4% | [9] 32.6% | [10] 72.6% | [11] 41.9% | [12] 48.7% | [13] 35.6% | [14] 47.8% | [15] 73.5% | [16] 44.9% | [17] 29.7% | [18] 105% | [19] 11.1% | [20] 35.1%

COc1ccc(C(=O)NNC(=O)CSc2nc3sc4c(c3c(=O)n2-c2ccc(Cl)cc2)CCCC4)cc1
inactive: [1] 76.3% | [2] 91.2% | [3] 44.5% | [4] 63.3% | [5] 42.3% | [6] 80.6% | [7] 46.8% | [8] 26.1% | [9] 55.5% | [10] 72.5% | [11] 92.2% | [12] 55.1% | [13] 29.5% | [14] 65.1% | [15] 143% | [16] 85.7% | [17] 74% | [18] 124% | [19] 70.4% | [20] 63.7%
